Screen size: about 5,500 compounds; about 2,000 (36%) were called active. About 18% were inconclusive and are not listed. Rule as the data show it: active = normalized growth mostly below about 0.91 (no sharp cut-off); inconclusive = no clear call, values can overlap the other calls; inactive = mostly above about 0.92. The list shows a part of the results.
Assay: chemical genetic growth profiling, strain panel (AID 1159580);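 also: tested at 20 µM; growth read once vehicle control cultures reached saturation at 30 °C; 1 = growth at the plate median or of vehicle wells; lower values mean less growth of the strain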
Settings: S. cerevisiae deletion strains, growth OD

Measured: normalized growth

CC(=O)Oc1cccc(C(=O)O)c1OC(C)=O
inactive: locus YAL013W, strain DEP1, stronger effect = lower value 1.01 | locus YBR021W, strain FUR4, stronger effect = lower value 0.987 | locus YBR229C, strain ROT2, stronger effect = lower value 1 | locus YCL029C, strain bik1, stronger effect = lower value 1 | locus YDL035C, strain GPR1, stronger effect = lower value 1.03 | locus YDL074C, strain BRE1, stronger effect = lower value 1.01 | locus YDL101C, strain DUN1, stronger effect = lower value 1.01 | locus YDL134C, strain PPH21, stronger effect = lower value 1.01 | locus YDL185W, strain tfp1, stronger effect = lower value 1.02 | locus YDL192W, strain arf1, stronger effect = lower value 1.02 | locus YDR101C, strain arx1, stronger effect = lower value 0.985 | locus YDR162C, strain NBP2, stronger effect = lower value 1.02 | locus YDR318W, strain mcm21, stronger effect = lower value 1.01 | locus YDR388W, stronger effect = lower value 1.01 | locus YDR502C, strain sam2, stronger effect = lower value 1 | locus YEL061C, strain CIN8, stronger effect = lower value 1.01 | locus YER110C, stronger effect = lower value 1.02 | locus YER155C, strain BEM2, stronger effect = lower value 1 | locus YER167W, strain BCK2, stronger effect = lower value 1.01 | locus YGL078C, strain dbp3, stronger effect = lower value 1.01 | locus YGL086W, strain mad1, stronger effect = lower value 0.997 | locus YGL248W, strain PDE1, stronger effect = lower value 1.01 | locus YGR078C, strain PAC10, stronger effect = lower value 1.01 | locus YGR135W, strain pre9, stronger effect = lower value 1.04 | locus YGR252W, strain gcn5, stronger effect = lower value 1 | locus YHR030C, strain SLT2, stronger effect = lower value 1.01 | locus YHR079C, strain IRE1 (second series), stronger effect = lower value 1.01 | locus YHR094C, strain hxt1, stronger effect = lower value 1.01 | locus YHR129C, strain ARP1, stronger effect = lower value 1.01 | locus YHR200W, strain rpn10, stronger effect = lower value 1.02 | locus YIL066C, strain RNR3, stronger effect = lower value 1.01 | locus YIL073C, strain SPO22, stronger effect = lower value 1.05 | locus YIL125W, strain kgd1, stronger effect = lower value 1.01 | locus YIR030C, strain dcg1, stronger effect = lower value 1.01 | locus YJL095W, strain BCK1, stronger effect = lower value 1.01 | locus YJL134W, strain LCB3, stronger effect = lower value 1 | locus YJL168C, strain set2, stronger effect = lower value 1.02 | locus YJL187C, strain SWE1 (second series), stronger effect = lower value 1.01 | locus YJR043C, strain POL32, stronger effect = lower value 1.01 | locus YJR075W, strain HOC1, stronger effect = lower value 1.03 | locus YKL009W, strain mrt4, stronger effect = lower value 1.03 | locus YKL068W, stronger effect = lower value 1.01 | locus YKL085W, strain MDH1 (second series), stronger effect = lower value 1.07 | locus YKL085W, strain MDH1, stronger effect = lower value 1.07 | locus YKL190W, strain CNB1, stronger effect = lower value 1.01 | locus YKR001C, strain vps1, stronger effect = lower value 1.01 | locus YLR039C, strain RIC1, stronger effect = lower value 1.02 | locus YLR058C, strain SHM2, stronger effect = lower value 1.01 | locus YLR102C, strain apc9, stronger effect = lower value 1.01 | locus YLR262C, strain YPT6, stronger effect = lower value 1.02 | locus YLR268W, strain sec22, stronger effect = lower value 1 | locus YLR330W, strain CHS5, stronger effect = lower value 1.01 | locus YLR342W, strain FKS1 (second series), stronger effect = lower value 1.04 | locus YLR371W, strain rom2, stronger effect = lower value 1 | locus YLR418C, strain cdc73, stronger effect = lower value 1.01 | locus YML016C, strain PPZ1, stronger effect = lower value 1.01 | locus YML032C, strain rad52, stronger effect = lower value 1.02 | locus YML124C, strain tub3, stronger effect = lower value 1.02 | locus YMR078C, strain ctf18, stronger effect = lower value 1.02 | locus YMR223W, strain ubp8, stronger effect = lower value 1.04 | locus YMR307W, strain GAS1, stronger effect = lower value 1.07 | locus YNL067W, strain RPL9B, stronger effect = lower value 1.01 | locus YNL153C, strain GIM3, stronger effect = lower value 0.997 | locus YNL233W, strain BNI4, stronger effect = lower value 1 | locus YNL250W, strain rad50, stronger effect = lower value 1.04 | locus YNL271C, strain bni1, stronger effect = lower value 1.01 | locus YNL298W, strain CLA4, stronger effect = lower value 1.02 | locus YNL307C, strain MCK1, stronger effect = lower value 1.02 | locus YNL322C, strain KRE1, stronger effect = lower value 1.01 | locus YNR052C, strain pop2, stronger effect = lower value 1.01 | locus YOL006C, strain TOP1, stronger effect = lower value 1.06 | locus YOL147C, strain pex11, stronger effect = lower value 1.01 | locus YOR061W, strain CKA2, stronger effect = lower value 1.01 | locus YOR069W, strain VPS5, stronger effect = lower value 1.01 | locus YOR136W, strain idh2, stronger effect = lower value 1.01 | locus YOR144C, strain elg1, stronger effect = lower value 1.01 | locus YOR184W, strain ser1, stronger effect = lower value 1.02 | locus YOR316C, strain cot1, stronger effect = lower value 1.01 | locus YPR119W, strain clb2, stronger effect = lower value 1.01 | locus YPR141C, strain kar3, stronger effect = lower value 1 | locus YPR163C, strain tif3, stronger effect = lower value 1.01 | locus YPR167C, strain met16, stronger effect = lower value 1.01 | strain wtn01, stronger effect = lower value 1.01
